# Compound activity: PubChem, National Center for Advancing Translational Sciences (NCATS)
# IL1B secr inh = blocks inflammasome-driven IL-1 beta release; THP-1 LPS/ATP IL-1B secretion, AlphaLISA, 16 h; active compounds read low; activity change, % at 57.5 µM; 360,000 tested, 4.7% active; in the data active = activity change below about -50%; inconclusive = mostly about -30% to -49%; note: % is set by controls: 0 for no effect and ±100 for the full control effect
#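 THP-1 cells pretreated 1 hr with compounds (up to 57.5 uM final), then stimulated with LPS (250 ng/mL final) plus ATP (1.25 mM final); secreted IL-1B measured by AlphaLISA after 16 hr, decreased signal indicating inhibition.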
# MCF10A rerep = DNA re-replication induction in MCF 10a cells; MCF 10A DNA re-replication, Hoechst nuclear intensity, 48 h; AID 624296; Potency, µM (titrated, usually from 46.1 µM), for the others: at the highest dose activity, positive = re-replication, most hits filed as activators; 350,000 tested, 2.9% active; note: potency is the fitted concentration of half-maximal effect; % of control where 0% means no effect; nearly all actives have a fitted effect of over 50% in size
# RORgamma inh = ROR gamma (mouse) transcription inhibition. Drosophila S2 Gal4-RORgamma UAS-luciferase reporter, 20 h. AID 2551. 310,000 tested, 5.4% active. Potency, µM (top dose mostly 53.6 µM), for the others: at the top dose activity change, negative = inhibition, actives largely listed as inhibitors. P51450; note: potency is the fitted concentration of half-maximal effect; % is set by controls: 0 for no effect and ±100 for the full control effect; nearly all actives have a fitted effect of over 60% in size
# Target sequence (P51450 whole entry, looked up, the tested form may be a part): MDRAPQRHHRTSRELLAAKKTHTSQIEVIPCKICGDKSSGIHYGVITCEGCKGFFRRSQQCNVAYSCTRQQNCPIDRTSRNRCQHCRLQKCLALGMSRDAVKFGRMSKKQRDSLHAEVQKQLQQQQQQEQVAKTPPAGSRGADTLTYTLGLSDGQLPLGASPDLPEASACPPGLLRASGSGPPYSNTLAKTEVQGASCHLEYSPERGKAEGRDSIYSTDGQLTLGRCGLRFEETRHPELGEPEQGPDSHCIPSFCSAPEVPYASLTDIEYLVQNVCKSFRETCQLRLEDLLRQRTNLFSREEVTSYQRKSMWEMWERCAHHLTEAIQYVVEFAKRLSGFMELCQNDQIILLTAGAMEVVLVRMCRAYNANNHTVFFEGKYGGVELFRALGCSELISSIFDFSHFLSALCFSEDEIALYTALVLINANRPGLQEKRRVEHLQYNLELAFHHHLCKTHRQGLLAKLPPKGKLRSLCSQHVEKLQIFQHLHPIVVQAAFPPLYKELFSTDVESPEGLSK
#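 Using a luciferase readout, inhibitors were identified by reduced reporter activity in Drosophila cells coexpressing a copper-inducible Gal4–ROR gamma fusion and UAS-driven Photinus luciferase, incubated 20 hr after 700 uM copper sulfate.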
# SW480 rereplic = inducers of DNA re-replication in SW480 colon cancer cells. SW480 DNA re-replication, Hoechst DNA content imaging, 48 h. Potency, µM (highest dose often 46.1 µM), inactives show at the highest dose re-replication activation, usual class: activators. 340,000 tested, 1.8% active. AID 624297; note: potency is the fitted concentration of half-maximal effect; % of control where 0% means no effect; nearly all actives have a fitted effect of over 55% in size
#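 Treated cells incubate 48 hr (37 C, 5% CO2), are stained 40 min with Hoechst, and nuclear fluorescence is enumerated; a rise in nuclei with high DNA signal marks re-replication.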
# Gal4-VP16 FLuc = counter-screen for ROR gamma inhibitors: Gal4-VP16 reporter; AID 2546; Potency, µM (titrated, usually from 53.6 µM), for the others: at the highest dose activity, negative = inhibition, actives largely listed as inhibitors; Drosophila S2 Gal4-VP16 UAS-luciferase, luminescence, 20 h; 310,000 tested, 3.5% active;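 note: Gal4-VP16 expression switched on by copper sulfate through the metallothionein promoter; potency is the fitted concentration of half-maximal effect; % is set by controls: 0 for no effect and ±100 for the full control effect; nearly all actives have a fitted effect of over 50% in size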
# Active calls of the source: *; ? = inconclusive; . = not tested or not shown; [ ] = another dose, or the depositor's remark. In the library only some 11% were active in any assay of this set; here they are far more common. Unless noted, calls come from the whole dose curve; as a rule, active = well fitted curve in the direction sought with a large enough effect; inconclusive = small, poorly fitted or top-dose-only effect, or another doubt; inactive = no such curve, though single readings can be large; an effect the other way counts as inactive or inconclusive.
SMILES,IL1B secr inh,MCF10A rerep,RORgamma inh,SW480 rereplic,Gal4-VP16 FLuc
Cc1ccc(C(NC(=O)C2CCN(CCOc3ccccc3)CC2)c2ccccn2)cc1 (stereo not given),-54.8*,.,.,.,.
CC1CCN(C(=S)NC(=O)c2ccco2)CC1,20.2,2.1%,3.98µM*,-2.8%,6.31µM*
O=C(O)c1ccc(/C=C2\COc3ccccc3C2=O)cc1,-105.0*,?,7.08µM*,2.3%,6.31µM*
Cc1ccccc1C(=O)NNC(=S)NC(=O)c1cccnc1,37.2,7.7%,11.2µM*,-5.5%,?
Cc1cc(NC(=O)c2cccc3c2C(=O)N(C2CCCCC2)C3)ccc1Br,9.3,1.5%,-1.5%,3.6%,?
CCC1CCc2sc(C(=O)N3CCCN(C)CC3)cc2C1 (stereo not given),-69.0*,?,.,15.8%,.
CCCCCCCN1C(Nc2ccccc2)=NC[C@@H]1CC(C)C,-77.8*,14.4%,-11.0%,?,0.2%
CN[C@H]1C[C@H]2c3[nH]c4ccccc4c3CCN2C(=O)[C@H]1[C@H](C)O,13.7,.,.,.,.
Cc1ccc(N=Nc2ccc(O)c(/C=N\NC(=O)c3ccc(N)cc3)c2)cc1C,86.5,-0.3%,3.16µM*,3.66µM*,2.24µM*
N#CC(=C(O)COC(=O)CCCNC(=O)c1ccc(Cl)cc1)c1nc2ccccc2[nH]1,-97.0*,?,.,?,.
Cc1ccn2c(C(=O)N/N=C\c3cccs3)c(C)nc2c1,17.6,23.1%,?,-6.3%,0.6%[0.365 µM]
Cc1[nH]c2ccc(-c3n[nH]c(=S)n3Cc3ccccc3)cc2c1C,-57.1*,20.4%,10µM*,18.8%,-13.8%
COc1cccc(-c2ccc(SCc3ccccn3)nn2)c1,-85.3*,-1.9%,17.5%,-2.2%,?
COc1ccccc1/C=C/C=N/NC(=O)CN1CCN(S(=O)(=O)c2ccc(C)cc2)CC1,?,-2.5%,15.8µM*,-28.2%,?
COc1cc2c(cc1OC)/C(=C/c1ccc(Cl)cc1)C(=O)OC2,-80.9*,13µM*,-1.4%,?,4.9%
Cc1ccc(Cn2ccc(=O)c(OCc3c(Cl)cccc3Cl)c2C)cc1,-58.6*,?,?,-3.0%[9.22 µM],?
CC1(C)C(C=C(Cl)Cl)C1C(=O)N1CCN(Cc2ccccc2)CC1 (stereo not given),-51.0*,21.3%,?,25.7%,17.4%
O=C(NC(=S)Nc1cccc(O)c1)C12CC3CC(CC(C3)C1)C2,0.0,.,.,.,.
COc1ccc(S(=O)(=O)Nc2ccc(F)cc2F)cc1C(=O)N1CCOCC1,15.3,-5.4%,0.7%,-1.2%,10.1%
COC(=O)c1cccc(NC(=O)c2ccc3c(c2)C(=O)N(CC2CCCO2)C3=O)c1 (stereo not given),-7.0,-4.9%,26.9%,-3.8%,-1.6%
CCCCCCCCCCC/C=C\C(C)(C)/C=C\CCCC(=O)O,.,.,-4.1%,.,3.5%
O=C(CC[C@H]1O[C@@H](n2ccc(=O)[nH]c2=O)[C@H](O)[C@@H]1O)NCc1ccccc1,0.7,.,.,.,.
COCCN(Cc1cc2cc3c(cc2nc1Cl)OCO3)C(=O)Nc1ccc(OC)cc1,13.0,3.1%,26.5%[10 µM],-1.4%,-86.9%
CCOC(=O)C1(C(C)C)Oc2ccccc2C(c2ccc(OC)cc2)=C1C(=O)OC (stereo not given),.,.,37.5%,.,-14.0%
COc1ccc(C(=O)Oc2c(CN3CCOCC3)cc(Cl)c3cccnc23)cc1OC,-0.3,1.9%,.,-14.7%,.
SMILES,IL1B secr inh,MCF10A rerep,RORgamma inh,SW480 rereplic,Gal4-VP16 FLuc
CC(=O)Nc1ccc(CN2C(=O)C(C)(C)ON=C2c2ccc(C(F)(F)F)cc2)cc1,-22.9,.,.,.,.
O=[N+]([O-])c1cccc(-c2ccc(SCc3ccccn3)nn2)c1,?,-3.5%,?,-6.8%,?
FC(F)(F)c1cnc(COc2cc(Cl)cc(Cl)c2)c(Cl)c1,-74.1*,13.0%,1.5%,-5.7%,0.7%
O=C(NC(=S)NCC1CCCO1)c1ccc(Cl)cc1 (stereo not given),21.1,-4.5%,11.2µM*,-7.4%,?
Cc1cccc(C)c1NC(=O)CN1CCN(CCCC(c2ccc(F)cc2)c2ccc(F)cc2)CC1,-60.2*,?,1.1%[16.9 µM],?,-8.7%[17 µM]
O=C1c2ccccc2NC(c2ccco2)N1/N=C/c1ccco1 (stereo not given),0.0,4.0%,-25.8%,-8.3%,-7.9%
CNC(=O)c1[nH]cnc1C(=O)Nc1ccc(Cl)cc1,-12.2,-49.8%,3.98µM*,-13.8%,7.08µM*
CSc1ccc(NC(=O)N2CCC(C(=O)c3ccc(F)cc3)CC2)cc1,-68.7*,1.8%,7.8%,-5.6%,-0.3%
Cc1cc(O)c(C(C[N+](=O)[O-])c2ccc(Cl)cc2Cl)c(=O)o1 (stereo not given),1.3,?,15.8µM*,7.1%,?
Nc1[nH]nc2ncc3cc4ccccc4nc3c12,-94.9*,2.0%,-23.5%,?,-6.2%
COc1ccccc1N1CCN(C(=O)c2cc(C(C)(C)C)oc2C)CC1,-59.9*,18.1%,8.9%,?,-0.5%
CCC(C)Sc1cccc(-c2nc3ccc(Cl)cn3c2NCc2ccccc2)c1 (stereo not given),-54.2*,?,.,26.8%,.
COc1cc(CNC(=O)Nc2nc(C(N)Cc3ccc(Cl)cc3)cs2)cc(OC)c1OC (stereo not given),-74.1*,.,.,.,.
CC(C)Nc1cccnc1N1CCN(C(=O)c2cc3cc(NS(C)(=O)=O)ccc3[nH]2)CC1,.,13.0%,?,16.3%,6.8%
O=C(Oc1cccc2cccnc12)c1cccc(N2C(=O)C3C4CCC(C4)C3C2=O)c1 (stereo not given),-81.4*,19.8%,2.51µM*,?,?
S=c1[nH]nc(CSCc2ccccc2Cl)n1C1CCCCC1,-10.2,?,0.501µM*,0.0%,?
COc1ccccc1NC(=O)CSc1nc(=O)n2cc(C)ccc2n1,-2.1,3.2%,.,-2.0%,.
Cn1ncc(S(=O)(=O)Cc2ccccc2)c(Cl)c1=O,.,?,-3.1%,6.2%,-5.1%
CC(=O)N1CCN(c2ccc(NC(=O)c3ccc(C(C)(C)C)cc3)cc2)CC1,-95.0*,3.8%,?,-1.1%,-5.9%
COc1ccc(CNC(=O)Cn2cnc3c(OCc4ccccc4)ncnc32)cc1,43.6,0.6%,.,27.3%,.
CCOC(=O)Cc1csc(NC(=S)NC(=O)c2cccc([N+](=O)[O-])c2)n1,5.9,0.2%,11.2µM*,-4.9%,?
Clc1ccc(-c2c[n+](Cc3ccc(Cl)cc3Cl)c3n2CCCCC3)cc1,-81.5*,14.6%,-40.0%,12.4%,11.2µM*
